Source: the supplement of paper PMC11732987, “Enantioselective OTUD7B fragment discovery through chemoproteomics screening and high-throughput optimisation” (Communications Chemistry, 2025)

Columns and labels:
Experiment in all cases: log2 ratio of Biotin-Ahx-Ub-VS probe labelling (fragment/DMSO); higher = less target engagement (more negative = stronger competition), active = hit call of the paper (q ≤ 0.05, log2 ratio ≤ -1)
Details in all cases: compound concentration: 200 uM; treatment time: 3 h
USP42 = molecular target: T1, USP42 (UniProt Q9H9J4)
T1 sequence (whole entry): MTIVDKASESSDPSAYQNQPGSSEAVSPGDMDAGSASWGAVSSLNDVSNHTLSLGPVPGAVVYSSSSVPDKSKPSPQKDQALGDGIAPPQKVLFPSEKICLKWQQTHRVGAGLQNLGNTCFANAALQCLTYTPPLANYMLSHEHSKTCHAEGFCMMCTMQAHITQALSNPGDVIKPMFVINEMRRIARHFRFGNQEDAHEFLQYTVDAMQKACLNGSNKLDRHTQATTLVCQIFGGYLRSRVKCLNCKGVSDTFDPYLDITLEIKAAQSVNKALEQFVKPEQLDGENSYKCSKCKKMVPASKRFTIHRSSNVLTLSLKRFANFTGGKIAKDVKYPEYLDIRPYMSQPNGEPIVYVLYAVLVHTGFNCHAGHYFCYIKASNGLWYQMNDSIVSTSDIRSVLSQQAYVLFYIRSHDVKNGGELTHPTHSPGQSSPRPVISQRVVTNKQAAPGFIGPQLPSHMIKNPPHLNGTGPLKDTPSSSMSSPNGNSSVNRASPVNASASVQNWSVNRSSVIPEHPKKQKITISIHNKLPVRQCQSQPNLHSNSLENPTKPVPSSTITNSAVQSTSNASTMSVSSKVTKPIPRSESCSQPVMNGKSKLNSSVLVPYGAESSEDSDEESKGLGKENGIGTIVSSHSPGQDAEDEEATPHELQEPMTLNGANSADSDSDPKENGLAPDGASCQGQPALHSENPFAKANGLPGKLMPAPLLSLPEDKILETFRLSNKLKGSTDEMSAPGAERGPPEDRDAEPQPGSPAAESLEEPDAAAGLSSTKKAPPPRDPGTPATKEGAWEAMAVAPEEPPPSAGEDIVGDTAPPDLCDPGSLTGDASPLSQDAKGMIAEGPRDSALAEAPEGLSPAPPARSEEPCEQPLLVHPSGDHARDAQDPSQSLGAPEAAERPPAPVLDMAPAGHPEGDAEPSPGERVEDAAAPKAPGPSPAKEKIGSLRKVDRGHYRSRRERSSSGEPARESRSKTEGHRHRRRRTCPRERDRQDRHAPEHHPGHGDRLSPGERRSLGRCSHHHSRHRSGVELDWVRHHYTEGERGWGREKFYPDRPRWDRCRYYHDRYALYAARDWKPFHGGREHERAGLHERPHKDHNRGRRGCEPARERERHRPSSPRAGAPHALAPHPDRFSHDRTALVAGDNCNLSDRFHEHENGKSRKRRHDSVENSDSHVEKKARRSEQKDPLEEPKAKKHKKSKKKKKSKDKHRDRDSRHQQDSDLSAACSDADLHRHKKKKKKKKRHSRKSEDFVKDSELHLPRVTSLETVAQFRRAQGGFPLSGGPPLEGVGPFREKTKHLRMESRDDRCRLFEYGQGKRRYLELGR
Procedure, shortened: (§1)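 Labelled DUBs from HEK293T lysate were NeutrAvidin-enriched, digested with LysC and trypsin, and run by diaPASEF LC-MS/MS. Before that, each 495 µg sample in Tris/CHAPS/IGEPAL buffer with protease inhibitors was treated in triplicate with fragment at 200 µM or vehicle for 3 h, then with Biotin-Ahx-Ub-VS at 0.5 µM final for 1 h. Values are average log2 ratios of fragment over vehicle by unpaired t-test, based on global-median-normalised Spectronaut label-free quantities from proteins with ≥2 unique peptides.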

USP46 = USP46 (UniProt P62068)
Procedure, shortened: as §1

USP47 = molecular target: T2, USP47 (UniProt Q96K76)
T2 sequence (whole entry): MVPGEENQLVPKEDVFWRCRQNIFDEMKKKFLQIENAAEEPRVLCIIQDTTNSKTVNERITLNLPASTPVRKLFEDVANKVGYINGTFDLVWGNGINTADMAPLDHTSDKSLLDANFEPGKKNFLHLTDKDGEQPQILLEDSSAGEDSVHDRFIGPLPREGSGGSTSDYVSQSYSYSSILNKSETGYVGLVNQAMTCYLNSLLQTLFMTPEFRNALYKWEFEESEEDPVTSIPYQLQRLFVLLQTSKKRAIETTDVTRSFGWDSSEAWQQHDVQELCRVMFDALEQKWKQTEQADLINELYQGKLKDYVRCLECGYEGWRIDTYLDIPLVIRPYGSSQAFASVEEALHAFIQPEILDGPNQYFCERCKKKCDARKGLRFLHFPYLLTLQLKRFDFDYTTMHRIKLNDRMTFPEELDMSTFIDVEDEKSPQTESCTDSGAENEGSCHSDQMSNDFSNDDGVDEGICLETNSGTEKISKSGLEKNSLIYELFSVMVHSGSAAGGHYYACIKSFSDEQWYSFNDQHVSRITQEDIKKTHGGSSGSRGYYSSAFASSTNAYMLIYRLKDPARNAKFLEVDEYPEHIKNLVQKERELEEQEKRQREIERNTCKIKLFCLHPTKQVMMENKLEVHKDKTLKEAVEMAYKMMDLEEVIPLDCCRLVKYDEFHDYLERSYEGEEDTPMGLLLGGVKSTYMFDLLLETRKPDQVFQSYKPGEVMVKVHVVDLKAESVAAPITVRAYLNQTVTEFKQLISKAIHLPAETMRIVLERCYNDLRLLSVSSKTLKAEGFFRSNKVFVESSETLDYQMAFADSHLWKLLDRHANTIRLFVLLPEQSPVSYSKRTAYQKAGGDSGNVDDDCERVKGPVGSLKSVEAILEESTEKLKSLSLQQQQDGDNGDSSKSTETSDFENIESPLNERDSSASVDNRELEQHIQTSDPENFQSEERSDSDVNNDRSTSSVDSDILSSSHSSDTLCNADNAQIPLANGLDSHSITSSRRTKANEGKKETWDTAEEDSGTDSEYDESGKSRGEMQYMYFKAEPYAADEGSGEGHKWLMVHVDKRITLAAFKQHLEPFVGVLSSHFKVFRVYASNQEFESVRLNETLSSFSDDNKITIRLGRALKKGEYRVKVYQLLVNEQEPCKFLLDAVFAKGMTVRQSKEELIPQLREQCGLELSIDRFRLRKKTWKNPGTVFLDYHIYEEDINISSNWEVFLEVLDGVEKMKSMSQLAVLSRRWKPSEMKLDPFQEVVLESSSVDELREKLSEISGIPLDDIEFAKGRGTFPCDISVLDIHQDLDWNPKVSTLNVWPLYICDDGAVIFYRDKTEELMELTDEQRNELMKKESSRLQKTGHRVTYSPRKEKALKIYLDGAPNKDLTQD
Procedure, shortened: as §1

USP48 = molecular target: T3, USP48 (UniProt Q86UV5)
T3 sequence (whole entry): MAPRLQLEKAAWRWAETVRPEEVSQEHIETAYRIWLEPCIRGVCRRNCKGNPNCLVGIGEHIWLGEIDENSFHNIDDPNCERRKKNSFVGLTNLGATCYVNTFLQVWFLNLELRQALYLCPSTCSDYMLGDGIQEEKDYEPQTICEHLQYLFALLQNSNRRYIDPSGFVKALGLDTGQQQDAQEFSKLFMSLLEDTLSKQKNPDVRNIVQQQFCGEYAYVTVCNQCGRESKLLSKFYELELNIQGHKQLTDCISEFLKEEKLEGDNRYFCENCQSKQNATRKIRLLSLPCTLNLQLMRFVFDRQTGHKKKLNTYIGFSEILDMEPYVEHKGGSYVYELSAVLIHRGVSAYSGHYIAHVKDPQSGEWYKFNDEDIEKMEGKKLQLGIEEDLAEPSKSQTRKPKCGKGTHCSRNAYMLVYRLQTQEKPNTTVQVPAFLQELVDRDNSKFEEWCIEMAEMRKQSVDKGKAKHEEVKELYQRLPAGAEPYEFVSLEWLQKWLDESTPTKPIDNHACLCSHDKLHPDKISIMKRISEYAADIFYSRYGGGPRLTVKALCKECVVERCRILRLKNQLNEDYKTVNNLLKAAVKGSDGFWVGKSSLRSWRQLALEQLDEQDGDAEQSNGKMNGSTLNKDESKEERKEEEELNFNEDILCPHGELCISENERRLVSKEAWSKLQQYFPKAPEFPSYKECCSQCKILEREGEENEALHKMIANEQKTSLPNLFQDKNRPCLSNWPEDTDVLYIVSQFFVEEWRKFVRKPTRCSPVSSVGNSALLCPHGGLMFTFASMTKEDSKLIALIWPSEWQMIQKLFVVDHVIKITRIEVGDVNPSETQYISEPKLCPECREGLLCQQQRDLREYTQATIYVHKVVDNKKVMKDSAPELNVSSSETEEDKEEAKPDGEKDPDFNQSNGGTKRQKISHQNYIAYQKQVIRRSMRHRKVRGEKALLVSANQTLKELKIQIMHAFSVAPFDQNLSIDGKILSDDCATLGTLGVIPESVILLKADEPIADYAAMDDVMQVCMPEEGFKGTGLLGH
Procedure, shortened: as §1

USP5 = molecular target: T4, USP5 (UniProt P45974)
T4 sequence (whole entry): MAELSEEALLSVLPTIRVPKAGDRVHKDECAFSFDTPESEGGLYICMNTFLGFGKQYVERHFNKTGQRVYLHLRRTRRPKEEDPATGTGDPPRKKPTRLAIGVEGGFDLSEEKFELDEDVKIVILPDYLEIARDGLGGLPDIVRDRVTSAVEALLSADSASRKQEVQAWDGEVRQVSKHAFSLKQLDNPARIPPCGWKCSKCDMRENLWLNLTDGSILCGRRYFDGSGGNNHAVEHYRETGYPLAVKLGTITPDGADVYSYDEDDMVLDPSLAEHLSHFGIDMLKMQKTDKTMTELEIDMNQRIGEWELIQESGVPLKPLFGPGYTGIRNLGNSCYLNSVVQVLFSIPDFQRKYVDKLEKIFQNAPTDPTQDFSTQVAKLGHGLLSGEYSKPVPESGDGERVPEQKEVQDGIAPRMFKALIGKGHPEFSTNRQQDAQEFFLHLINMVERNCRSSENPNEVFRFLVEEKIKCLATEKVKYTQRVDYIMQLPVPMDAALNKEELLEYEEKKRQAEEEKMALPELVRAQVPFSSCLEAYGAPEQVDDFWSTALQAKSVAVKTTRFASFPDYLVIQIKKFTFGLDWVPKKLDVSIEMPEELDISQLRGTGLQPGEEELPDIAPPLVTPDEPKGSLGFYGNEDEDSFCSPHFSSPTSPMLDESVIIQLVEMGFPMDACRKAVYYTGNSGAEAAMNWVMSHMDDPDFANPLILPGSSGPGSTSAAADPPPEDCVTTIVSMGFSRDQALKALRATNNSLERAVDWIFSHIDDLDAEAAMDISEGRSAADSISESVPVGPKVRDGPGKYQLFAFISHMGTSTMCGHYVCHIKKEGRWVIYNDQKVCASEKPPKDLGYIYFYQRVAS
Procedure, shortened: as §1

USP54 = USP54 (UniProt Q70EL1)
Procedure, shortened: as §1

USP7 = USP7 (UniProt Q93009)
Procedure, shortened: as §1

USP8 = molecular target: T5, USP8 (UniProt P40818)
T5 sequence (whole entry): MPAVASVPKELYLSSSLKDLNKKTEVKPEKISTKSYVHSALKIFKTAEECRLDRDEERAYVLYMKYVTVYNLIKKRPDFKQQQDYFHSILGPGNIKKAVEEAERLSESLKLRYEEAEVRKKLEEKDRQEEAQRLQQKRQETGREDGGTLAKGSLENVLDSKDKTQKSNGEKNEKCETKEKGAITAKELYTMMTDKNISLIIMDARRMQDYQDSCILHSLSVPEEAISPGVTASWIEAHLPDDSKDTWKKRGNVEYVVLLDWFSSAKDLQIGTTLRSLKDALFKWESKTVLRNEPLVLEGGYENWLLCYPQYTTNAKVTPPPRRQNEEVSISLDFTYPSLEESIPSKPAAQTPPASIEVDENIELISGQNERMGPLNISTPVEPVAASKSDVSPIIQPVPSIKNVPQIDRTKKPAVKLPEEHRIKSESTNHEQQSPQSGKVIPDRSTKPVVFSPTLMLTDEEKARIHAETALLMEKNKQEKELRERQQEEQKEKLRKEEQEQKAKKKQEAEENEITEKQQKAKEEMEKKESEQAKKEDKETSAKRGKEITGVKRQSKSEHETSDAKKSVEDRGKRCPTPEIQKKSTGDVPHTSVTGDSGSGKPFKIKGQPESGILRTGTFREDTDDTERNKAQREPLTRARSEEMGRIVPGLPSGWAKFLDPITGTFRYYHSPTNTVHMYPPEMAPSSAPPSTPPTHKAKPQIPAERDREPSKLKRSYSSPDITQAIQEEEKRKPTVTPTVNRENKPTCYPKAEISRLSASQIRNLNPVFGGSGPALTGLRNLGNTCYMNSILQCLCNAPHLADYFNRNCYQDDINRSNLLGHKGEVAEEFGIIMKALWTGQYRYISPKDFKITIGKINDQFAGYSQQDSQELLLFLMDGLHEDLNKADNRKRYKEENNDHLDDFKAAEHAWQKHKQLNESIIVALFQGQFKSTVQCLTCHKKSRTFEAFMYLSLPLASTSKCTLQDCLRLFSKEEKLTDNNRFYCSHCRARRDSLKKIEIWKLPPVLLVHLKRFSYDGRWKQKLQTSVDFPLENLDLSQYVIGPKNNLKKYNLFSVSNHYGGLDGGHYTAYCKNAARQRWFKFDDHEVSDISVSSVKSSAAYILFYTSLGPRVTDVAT
Procedure, shortened: as §1

Measured: log2 ratio of Biotin-Ahx-Ub-VS probe labelling

Sequence of USP54 (Q70EL1 whole entry): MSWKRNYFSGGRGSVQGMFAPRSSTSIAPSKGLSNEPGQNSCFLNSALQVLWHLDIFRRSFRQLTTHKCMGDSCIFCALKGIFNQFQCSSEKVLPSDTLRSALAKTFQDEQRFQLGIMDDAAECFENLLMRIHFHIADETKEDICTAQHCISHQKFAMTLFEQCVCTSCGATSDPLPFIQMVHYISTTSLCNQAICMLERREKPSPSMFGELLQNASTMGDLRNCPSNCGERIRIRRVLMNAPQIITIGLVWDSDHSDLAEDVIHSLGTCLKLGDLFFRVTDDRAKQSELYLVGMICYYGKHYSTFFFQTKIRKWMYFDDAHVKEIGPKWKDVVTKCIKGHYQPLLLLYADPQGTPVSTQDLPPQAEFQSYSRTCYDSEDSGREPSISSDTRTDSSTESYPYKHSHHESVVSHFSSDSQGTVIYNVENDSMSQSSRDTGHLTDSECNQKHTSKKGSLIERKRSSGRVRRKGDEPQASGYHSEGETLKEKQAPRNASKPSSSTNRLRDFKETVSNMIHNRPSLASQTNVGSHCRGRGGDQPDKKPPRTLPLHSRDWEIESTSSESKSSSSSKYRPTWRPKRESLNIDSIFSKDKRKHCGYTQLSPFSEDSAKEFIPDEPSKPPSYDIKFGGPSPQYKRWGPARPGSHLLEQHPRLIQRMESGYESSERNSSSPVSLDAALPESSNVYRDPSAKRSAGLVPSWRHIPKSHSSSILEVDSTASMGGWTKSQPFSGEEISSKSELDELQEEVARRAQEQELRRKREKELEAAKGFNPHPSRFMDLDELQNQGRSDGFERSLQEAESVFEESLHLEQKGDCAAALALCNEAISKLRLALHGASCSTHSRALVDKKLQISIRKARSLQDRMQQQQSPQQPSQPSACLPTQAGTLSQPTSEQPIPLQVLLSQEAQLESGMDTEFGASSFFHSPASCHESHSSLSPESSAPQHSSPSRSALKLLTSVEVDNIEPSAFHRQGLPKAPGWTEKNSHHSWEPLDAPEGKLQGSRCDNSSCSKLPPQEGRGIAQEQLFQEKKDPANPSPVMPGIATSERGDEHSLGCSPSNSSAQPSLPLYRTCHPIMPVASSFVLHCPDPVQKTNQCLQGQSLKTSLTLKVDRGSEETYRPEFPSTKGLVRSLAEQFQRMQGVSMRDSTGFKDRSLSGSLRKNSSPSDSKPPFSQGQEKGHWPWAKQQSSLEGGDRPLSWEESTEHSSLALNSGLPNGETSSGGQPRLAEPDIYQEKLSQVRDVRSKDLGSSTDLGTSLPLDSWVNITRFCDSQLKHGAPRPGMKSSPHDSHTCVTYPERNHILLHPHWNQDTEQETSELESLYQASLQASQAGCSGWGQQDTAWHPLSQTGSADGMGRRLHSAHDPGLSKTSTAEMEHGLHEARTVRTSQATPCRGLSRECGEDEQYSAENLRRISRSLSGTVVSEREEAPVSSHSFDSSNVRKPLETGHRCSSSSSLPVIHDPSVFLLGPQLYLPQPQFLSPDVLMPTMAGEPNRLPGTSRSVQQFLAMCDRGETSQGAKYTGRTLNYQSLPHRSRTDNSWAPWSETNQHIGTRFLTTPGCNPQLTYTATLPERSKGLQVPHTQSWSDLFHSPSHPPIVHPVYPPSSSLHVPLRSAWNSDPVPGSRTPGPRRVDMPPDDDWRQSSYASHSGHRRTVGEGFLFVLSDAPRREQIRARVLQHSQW
Sequence of USP7 (Q93009 whole entry, looked up): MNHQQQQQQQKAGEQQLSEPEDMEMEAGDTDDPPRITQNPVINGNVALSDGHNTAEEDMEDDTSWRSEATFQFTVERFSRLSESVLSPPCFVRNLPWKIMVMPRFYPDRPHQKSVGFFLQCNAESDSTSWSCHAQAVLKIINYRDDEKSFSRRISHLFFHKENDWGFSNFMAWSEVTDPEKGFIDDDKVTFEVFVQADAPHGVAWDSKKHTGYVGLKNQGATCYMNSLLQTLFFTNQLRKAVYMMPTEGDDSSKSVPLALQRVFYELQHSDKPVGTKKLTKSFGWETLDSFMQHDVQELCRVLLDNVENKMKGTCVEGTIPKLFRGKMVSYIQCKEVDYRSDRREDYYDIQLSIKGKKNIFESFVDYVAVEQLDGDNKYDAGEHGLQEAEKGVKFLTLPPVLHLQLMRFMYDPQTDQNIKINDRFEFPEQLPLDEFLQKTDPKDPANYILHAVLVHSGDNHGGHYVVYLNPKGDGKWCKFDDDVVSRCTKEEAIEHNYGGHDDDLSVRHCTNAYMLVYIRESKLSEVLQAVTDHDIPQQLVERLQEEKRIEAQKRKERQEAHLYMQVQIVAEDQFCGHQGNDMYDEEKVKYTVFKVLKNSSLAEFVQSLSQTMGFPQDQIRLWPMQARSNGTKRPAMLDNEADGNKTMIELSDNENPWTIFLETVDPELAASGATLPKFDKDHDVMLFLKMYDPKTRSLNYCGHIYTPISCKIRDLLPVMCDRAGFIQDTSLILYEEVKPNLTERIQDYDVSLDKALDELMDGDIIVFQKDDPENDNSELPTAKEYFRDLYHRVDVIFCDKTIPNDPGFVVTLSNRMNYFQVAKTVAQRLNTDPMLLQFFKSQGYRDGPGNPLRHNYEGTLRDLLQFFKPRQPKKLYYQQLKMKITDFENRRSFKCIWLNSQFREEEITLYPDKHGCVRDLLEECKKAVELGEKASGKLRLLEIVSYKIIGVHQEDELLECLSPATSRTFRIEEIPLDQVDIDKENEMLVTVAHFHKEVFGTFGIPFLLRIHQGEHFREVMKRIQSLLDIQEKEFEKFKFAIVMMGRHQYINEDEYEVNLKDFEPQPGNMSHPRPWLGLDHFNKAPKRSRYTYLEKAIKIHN
Sequence of USP46 (P62068 whole entry): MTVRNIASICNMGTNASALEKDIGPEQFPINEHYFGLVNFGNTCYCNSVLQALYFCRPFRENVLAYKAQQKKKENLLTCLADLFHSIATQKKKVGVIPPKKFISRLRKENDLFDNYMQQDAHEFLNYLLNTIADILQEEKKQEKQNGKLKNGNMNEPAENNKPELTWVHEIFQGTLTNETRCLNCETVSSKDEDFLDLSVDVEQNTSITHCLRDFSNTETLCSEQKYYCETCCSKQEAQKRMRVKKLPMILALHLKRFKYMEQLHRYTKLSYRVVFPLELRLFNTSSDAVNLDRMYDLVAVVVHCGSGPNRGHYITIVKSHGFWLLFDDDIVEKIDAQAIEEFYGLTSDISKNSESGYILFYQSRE

Cc1noc(C)c1CNC(=O)CCl
inactive: USP42 0.262 | USP46 -0.347 | USP47 0.0132 | USP48 -0.547 | USP5 -0.403 | USP54 1.07 | USP7 -0.406
active: USP8 -1.2
